Peg3 prom inh-1: reduces Peg3 promoter-driven luciferase expression in HeLa; HeLa PEG-Prom luciferase reporter, luminescence, overnight; inhibition, % at 20 µM; hit rate 1.7% among 360,000; AID 588405;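 active = inhibition of at least 50% at 20 µM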
Shn3 3UTR inh: reduces Shn3 3'UTR luciferase signal in osteoblasts. Clone20 osteoblast Shn3 3'UTR firefly luciferase, 24 h. inhibition, % at 12.5 µM. hit rate 0.52% among 360,000. AID 588674;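 active = mean inhibition of at least 75% with every replicate also reaching 75%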;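 also: 0% = median of neutral control wells and 100% = pilot-screen positive control compound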
CF NFkB block: blocks PAF-induced NF-kB reporter in cystic fibrosis cells; KKLEB NF-kB-GFP reporter, GFP fluorescence overnight; inhibition, % at 5 µM; hit rate 0.86% among 360,000;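 active = at least 50% inhibition at 5 µM, scaled per plate between neutral and stimulator controls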;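 also: PAF is a Pseudomonas aeruginosa culture filtrate used as stimulus; plate controls were PAF-stimulated DMSO wells for no effect and unstimulated DMSO wells for full effect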
TRPM1 prom inh: reduces MITF-dependent TRPM1 promoter luciferase signal. SK-MEL-5 TRPM1 promoter luciferase, 24 h. hit rate 0.83% among 330,000. inhibition, % at 12.5 µM;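 active = mean inhibition across replicates of 60% or more, whatever share of single replicates reaches that level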
KKLEB tox: CF airway cell cytotoxicity counter-screen | KKLEB CF airway cells viability, ATPlite luminescence, overnight; hits give low values; cells stimulated with P. aeruginosa culture filtrate | activity change (cytotoxicity), % at 5 µM | hit rate 0.36% among 360,000;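 active = corrected activity change at or below -50% at 5 µM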
HIF-2a block: blocks HIF-2a reporter activity. 786-0 RCC cells HIF-2a reporter, luciferase luminescence, overnight. inhibition, % at 18.8 µM. hit rate 0.72% among 360,000. AID 624352;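 active = inhibition of the luminescence signal of 40% or more relative to plate controls, in a single-dose primary screen at 18.75 µM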
Peg3 prom inh-2: Peg3 promoter inhibition confirmation; shares compounds with Peg3 prom inh-1; HeLa PEG-Prom luciferase reporter, luminescence, overnight; inhibition, % at 20 µM; hit rate 84% among 1,300;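 active = at 20 µM dose, 40% or more inhibition averaged across four replicates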
The depositor's hits bear a star. Shown are actives, neighbours in structure and some others; about 2.7% of the full set was active somewhere.

Results for CNCC[C@@H](Oc1ccc(C(F)(F)F)cc1)c1ccccc1 ?
Peg3 prom inh-1: 73.7*; Shn3 3UTR inh: 2.8; CF NFkB block: 14.1; TRPM1 prom inh: -9.0; KKLEB tox: -21.3; HIF-2a block: -11.7; Peg3 prom inh-2: 68.7*

What do the screens show for `CSc1ccccc1NC(=O)C1(C)CCN1C(=O)Cc1ccccc1Cl` (stereo unspecified)?
Peg3 prom inh-1: 4.3; Shn3 3UTR inh: 5.6; CF NFkB block: -0.6; KKLEB tox: -1.9; HIF-2a block: 4.3

Results for O=C(Nc1ccccc1N1CCCCC1)c1ccc([N+](=O)[O-])o1 ?
Peg3 prom inh-1: 37.0; Shn3 3UTR inh: -11.0; CF NFkB block: -12.7; TRPM1 prom inh: 26.8; KKLEB tox: -18.5; HIF-2a block: 10.1

How did O=C(NCCc1ccccc1)c1ccc2c(c1)OCO2 do in these assays?
Peg3 prom inh-1: 57.8*; Shn3 3UTR inh: 21.6; CF NFkB block: 10.9; TRPM1 prom inh: 53.4; KKLEB tox: -4.7; HIF-2a block: 54.4*; Peg3 prom inh-2: 51.8*

Results for CCOC(=O)c1c(NC(=O)CSc2nnnn2-c2ccccc2OCC)sc2c1CC(C)(C)NC2(C)C ?
Peg3 prom inh-1: 79.5*; Shn3 3UTR inh: 8.1; CF NFkB block: 21.7; TRPM1 prom inh: 15.0; KKLEB tox: -6.8; HIF-2a block: 1.9; Peg3 prom inh-2: 86.2*

Results for CC(=O)COc1cc2c(-c3cc4ccccc4o3)cc(=O)oc2cc1C ?
Peg3 prom inh-1: 56.4*; Shn3 3UTR inh: 8.4; CF NFkB block: -193.3; TRPM1 prom inh: -8.0; KKLEB tox: 1.8; HIF-2a block: 4.4; Peg3 prom inh-2: 35.9

What do the screens show for `C[C@@H]1CN([C@@H](C)CO)S(=O)(=O)c2ccc(Br)cc2O[C@H]1CN(C)C(=O)C1CCOCC1`?
Peg3 prom inh-1: 0.3; Shn3 3UTR inh: -4.5; CF NFkB block: -24.9; KKLEB tox: 2.6; HIF-2a block: 0.5

Results for Cc1cc(N=O)c(C)cc1O ?
Peg3 prom inh-1: 6.1; Shn3 3UTR inh: 20.1; CF NFkB block: 8.3; KKLEB tox: 21.9; HIF-2a block: -27.2

What do the screens show for `Cc1ccccc1CN1C(=O)c2ccccc2Sc2ccc(C(=O)NCCN3CCOCC3)cc21`?
Peg3 prom inh-1: -13.3; Shn3 3UTR inh: 15.2; CF NFkB block: -33.5; TRPM1 prom inh: 5.2; KKLEB tox: -6.0; HIF-2a block: 19.4

What do the screens show for `CCC(=O)NC(c1cc(Cl)c2cccnc2c1O)C(C)C` (stereo unspecified)?
Peg3 prom inh-1: 35.1; Shn3 3UTR inh: 69.4; CF NFkB block: 1.0; TRPM1 prom inh: 38.4; KKLEB tox: 6.7; HIF-2a block: 15.7

Results for CCOC(=O)C1CCN(c2cc3c(cc2NC(=O)c2ccccc2OCC)n(C)c(=O)n3C)CC1 ?
Peg3 prom inh-1: 51.4*; Shn3 3UTR inh: 14.6; CF NFkB block: 19.1; TRPM1 prom inh: 7.3; KKLEB tox: -3.2; HIF-2a block: 9.3; Peg3 prom inh-2: 45.4*

Results for O=C(/C=C\Nc1ccc2c(c1)OCO2)c1ccccn1 ?
Peg3 prom inh-1: 84.6*; Shn3 3UTR inh: 61.5; CF NFkB block: -16.7; TRPM1 prom inh: 75.3*; KKLEB tox: -54.5*; HIF-2a block: 71.4*; Peg3 prom inh-2: 71.2*

Results for COc1ccc(-c2cccc(N3CCN(c4ccccn4)CC3)n2)cc1OC ?
Peg3 prom inh-1: 17.6; Shn3 3UTR inh: -3.7; CF NFkB block: 9.9; KKLEB tox: -0.9; HIF-2a block: 4.8

What do the screens show for `Cc1cccnc1C(NC(=O)C1CCN(Cc2ccc(Cl)cc2)CC1)c1ccccc1` (stereo unspecified)?
Peg3 prom inh-1: 12.7; Shn3 3UTR inh: 10.3; CF NFkB block: 13.2; KKLEB tox: -6.4; HIF-2a block: -2.8

Results for O=C(CCS(=O)(=O)c1ccccc1)Nc1nc2cc3c(cc2s1)OCCO3 ?
Peg3 prom inh-1: -86.7; Shn3 3UTR inh: -30.1; CF NFkB block: 44.9; TRPM1 prom inh: 1.3; KKLEB tox: -22.6; HIF-2a block: -87.7

How did O=C1C=CC(=O)N1Cc1ccncc1 do in these assays?
Peg3 prom inh-1: 11.6; Shn3 3UTR inh: -3.3; CF NFkB block: -22.8; TRPM1 prom inh: 7.7; KKLEB tox: 6.9; HIF-2a block: 4.3

What do the screens show for `CC(=O)NNC(=O)CCn1c2c(c3ccccc31)CCCC2`?
Peg3 prom inh-1: 2.0; Shn3 3UTR inh: 2.3; CF NFkB block: 24.9; TRPM1 prom inh: -8.5; KKLEB tox: -7.9; HIF-2a block: 14.6

What do the screens show for `c1ccc(C[C@H]2CNCCN2CCCCC2CCCCC2)cc1`?
Peg3 prom inh-1: 104.8*; Shn3 3UTR inh: -114.4; CF NFkB block: -1.8; KKLEB tox: 5.6; HIF-2a block: 8.4; Peg3 prom inh-2: 98.2*

How did CCCNC(=O)C1(C)CCCN(Cc2cc(-c3ccccc3)nn2C)C1 (stereo unspecified) do in these assays?
Peg3 prom inh-1: 7.5; Shn3 3UTR inh: 34.1; CF NFkB block: 11.3; KKLEB tox: 4.7; HIF-2a block: 12.2

How did CC(=O)Nc1sc(C)c(C)c1C(=O)OCC(=O)N(CC(C)C)c1c(N)n(Cc2ccccc2)c(=O)[nH]c1=O do in these assays?
Peg3 prom inh-1: 101.2*; Shn3 3UTR inh: 66.1; CF NFkB block: 82.7*; TRPM1 prom inh: 103.4*; KKLEB tox: -96.5*; HIF-2a block: 18.1; Peg3 prom inh-2: 54.9*

Results for Cc1cccc2c1-c1sc(C(=O)NCCCN3CCCC(C)C3)cc1CO2 (stereo unspecified) ?
Peg3 prom inh-1: 76.5*; Shn3 3UTR inh: -4.4; CF NFkB block: 8.9; TRPM1 prom inh: 7.3; KKLEB tox: -14.0; HIF-2a block: -9.8; Peg3 prom inh-2: 98.8*

How did CC(C)n1c(SCc2cc(=O)[nH]c3ccccc23)nc2c1c(=O)n(C)c(=O)n2C do in these assays?
Peg3 prom inh-1: 17.4; Shn3 3UTR inh: 6.2; CF NFkB block: 11.2; TRPM1 prom inh: 2.2; KKLEB tox: -4.6; HIF-2a block: 6.5

How did Cc1cccc(OCC(=O)NCC(=O)N/N=C/c2cc(Br)cc(Br)c2O)c1 do in these assays?
Peg3 prom inh-1: 57.3*; Shn3 3UTR inh: 42.8; CF NFkB block: 8.6; TRPM1 prom inh: 8.8; KKLEB tox: -0.4; HIF-2a block: 14.2; Peg3 prom inh-2: 63.3*

What do the screens show for `CCOc1cccc2sc(N(CCCN(C)C)C(=O)c3ccc(S(=O)(=O)N(CC)Cc4ccccc4)cc3)nc12`?
Peg3 prom inh-1: 94.9*; Shn3 3UTR inh: 9.6; CF NFkB block: 9.1; TRPM1 prom inh: 56.9; KKLEB tox: -16.0; HIF-2a block: -4.6; Peg3 prom inh-2: 97.4*

Results for Oc1[nH]c2ccc(Br)cc2c1N=NC(=S)Nc1ccc(F)cc1 ?
Peg3 prom inh-1: 65.4*; Shn3 3UTR inh: 20.0; CF NFkB block: -3.0; TRPM1 prom inh: 26.9; KKLEB tox: 13.6; HIF-2a block: 21.5; Peg3 prom inh-2: 67.5*

Screens as filed in PubChem BioAssay.
